Experimental data as given in PubChem BioAssay.
“And” between values parts separate entries of the source, which are not always exact repeats. Equal values may be shown once. For some assays here: Measured potencies and affinities stand elsewhere. The source made the active and inactive calls. Cut-off read from the data, not from the text of the source, unless noted: active = inhibition above about 80%; inactive = the rest.

How the values were obtained:
[1] = chitosan synthesis blockers in C. neoformans – flow cytometry, Cibacron Brilliant Red staining (AID 1347148; call rule not given here;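 note: compound exposure lasted three days at 37 degrees C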); conditions: Cryptococcus neoformans chitosan, stronger effect = lower value; at 10 µM unless noted
[2] = tested on: Neuropilin-2 / VEGF-C interaction (human); assay: small molecules blocking Neuropilin-2/VEGF-C interaction – biochemical, microplate binding format, z-score (AID 743281; call rule not given here); conditions: microplate NRP2/VEGF-C binding assay; stronger effect = lower value
[3] = growth inhibition, single agents and combos, LFS_MB_1R, cell-based, cisplatin or BGB combos, synergistic combos for chromothripsis tumors (AID 1671452); conditions: LFS_MB_1R medulloblastoma cells, stronger effect = higher value;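 note: cells exposed for 96 hours before readout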
[4] = growth inhibition, single agents and combos, CRL2098, cell-based, BGB or cisplatin IC20 combos, synergistic combos for chromothripsis tumors (AID 1671454); conditions: CRL2098 osteosarcoma cells, drug combinations, stronger effect = higher value;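 note: cells exposed for 96 h before readout; 0% = vehicle DMSO and 100% = killing by high DMSO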
[5] = growth inhibition, single agents and combos, HD-MB03, cell-based, BGB or cisplatin IC20 combos, synergistic combos for chromothripsis tumors (AID 1671455; in the data active = inhibition above about 83%;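 note: 0% = vehicle DMSO and 100% = high DMSO as cytotoxic control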); conditions: HD-MB03 medulloblastoma cells, stronger effect = higher value
[6] = growth inhibition, single agents and combos, UWB1.289, cell-based, BGB or cisplatin combos, synergistic combos for chromothripsis tumors (AID 1671456); conditions: UWB1.289 ovarian carcinoma cells, stronger effect = higher value;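 note: cells exposed to compound for four days; 0% = vehicle DMSO and 100% = killing by high DMSO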
[7] = growth inhibition, single agents and combos, LFS_MB_2R, cell-based, cisplatin combos, synergistic combos for chromothripsis tumors (AID 1671457); conditions: LFS_MB_2R medulloblastoma cells, stronger effect = higher value;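 note: cells exposed to compound for four days before readout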
[8] = growth inhibition, MDA-MB-436, cell-based, BGB or cisplatin combos, synergistic combos for chromothripsis tumors (AID 1671458; call rule not given here;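 note: cells exposed for 96 hours; 0% = vehicle DMSO and 100% = killing by high DMSO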); conditions: MDA-MB-436 breast carcinoma growth inhibition, drug combinations, stronger effect = higher value
[9] = UWB1.289_BRCA1 ovarian cancer growth, cell-based, BGB or cisplatin combinations (AID 1671459); conditions: UWB1.289 BRCA1 ovarian carcinoma, drug combinations, stronger effect = higher value
[10] = drug combination toxicity in non-malignant astrocytes – cell-based, BGB or cisplatin IC20 combos, cytotoxicity control for chromothriptic childhood tumor combination screen (AID 1671460); conditions: Human astrocytes, viability inhibition, drug combinations, at 0.5 µM, stronger effect = higher value;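 note: cells exposed to compounds for 96 hours before viability readout; 0% = vehicle and 100% = killing control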
[11] = BT084 cell growth, single and combined drugs, ICGC_MB145, cisplatin and BGB IC40 combos (AID 1671461); conditions: BT084 medulloblastoma cells, drug combinations, stronger effect = higher value;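 note: cells exposed to drugs for 96 hours; 0% = vehicle DMSO and 100% = high DMSO full killing control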
[12] = RCMB18 cell growth, single agent and combined, cisplatin and BGB IC40 combos (AID 1671462); conditions: RCMB18 medulloblastoma cells, stronger effect = higher value;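 note: cells exposed to compound for four days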
[13] = CRL1545 cell growth, single agent and combined, cisplatin and BGB IC20 combos (AID 1671464); conditions: CRL1545 osteosarcoma cells, stronger effect = higher value;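 note: cells exposed to compound for 96 hours before readout; 0% = vehicle DMSO and 100% = high DMSO killing control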
[14] = antimalarial activity against Dd2 strain (AID 2302;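 active = growth inhibition above 50% at the single 2 µM test dose, taken to imply half-maximal potency below 2 µM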;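 note: 0% = DMSO untreated growth and 100% = chloroquine plus artemisinin killed control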); conditions: P. falciparum Dd2 in RBCs, LDH growth readout, 72 h; at 2 µM; stronger effect = higher value
[15] = human hepatoma cell viability loss – ATP luminescence, cytotoxicity control for P. falciparum antimalarial project, primary screen (AID 2303;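 active = inhibition above 50%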;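 note: 0% = DMSO wells and 100% = digitonin-killed cells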); conditions: HepG2 viability, 24-48 h, at 10 µM, stronger effect = higher value
[16] = molecular target: Calcium-dependent protein kinase 1 (Plasmodium falciparum (isolate 3D7)) (UniProt P62344); assay: PfCDPK1 kinase inhibitors, biochemical, TCAMS library (AID 1159585; cut-off not given, nearly all actives have IC50 up to about 0.98 µM;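 note: inhibitors leave more ATP so luminescence rises with inhibition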); conditions: recombinant PfCDPK1, Kinase-Glo ATP depletion luminescence
Sequence of Calcium-dependent protein kinase 1 (Plasmodium falciparum (isolate 3D7)) (P62344 whole entry, looked up): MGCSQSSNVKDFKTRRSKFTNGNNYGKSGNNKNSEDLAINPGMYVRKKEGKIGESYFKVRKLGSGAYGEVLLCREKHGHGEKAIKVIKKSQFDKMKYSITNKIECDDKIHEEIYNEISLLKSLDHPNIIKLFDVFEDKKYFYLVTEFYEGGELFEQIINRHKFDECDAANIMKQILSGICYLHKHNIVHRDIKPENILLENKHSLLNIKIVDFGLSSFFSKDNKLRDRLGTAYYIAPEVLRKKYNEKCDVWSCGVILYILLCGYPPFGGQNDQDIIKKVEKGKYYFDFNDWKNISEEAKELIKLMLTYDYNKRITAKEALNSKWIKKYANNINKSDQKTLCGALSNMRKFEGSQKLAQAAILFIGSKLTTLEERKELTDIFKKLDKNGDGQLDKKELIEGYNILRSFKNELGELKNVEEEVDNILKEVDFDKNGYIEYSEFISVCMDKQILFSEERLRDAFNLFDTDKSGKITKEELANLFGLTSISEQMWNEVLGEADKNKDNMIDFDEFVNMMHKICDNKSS

[17] = molecular target: Plasmodium falciparum protein kinase 6 (PK6, PF3D7_1337100) (UniProt Q8IDW1); assay: PfPK6 kinase inhibitors, biochemical, TCAMS library (AID 1159586; call rule not given here); conditions: recombinant PfPK6, Kinase-Glo ATP depletion luminescence
Sequence of Plasmodium falciparum protein kinase 6 (PK6, PF3D7_1337100) (Q8IDW1 1-305): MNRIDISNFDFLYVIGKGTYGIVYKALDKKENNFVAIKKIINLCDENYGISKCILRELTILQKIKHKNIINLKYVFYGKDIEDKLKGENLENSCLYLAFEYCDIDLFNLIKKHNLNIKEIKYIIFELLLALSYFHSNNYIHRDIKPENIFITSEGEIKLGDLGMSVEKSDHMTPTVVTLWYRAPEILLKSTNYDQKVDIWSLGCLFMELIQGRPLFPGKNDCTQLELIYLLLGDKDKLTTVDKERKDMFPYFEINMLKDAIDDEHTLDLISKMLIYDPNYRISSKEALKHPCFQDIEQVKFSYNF

[18] = molecular target: Protein kinase 7 (PK7), Plasmodium falciparum 3D7 (PF3D7_0213400) (UniProt Q7YTF7); assay: inhibition of Plasmodium PK7 catalytic activity – biochemical, TCAMS antimalarial set, Kinase-Glo luminescence (AID 1159587; call rule not given here); conditions: recombinant PfPK7, Kinase-Glo ATP depletion luminescence
Sequence of Protein kinase 7 (PK7), Plasmodium falciparum 3D7 (PF3D7_0213400) (Q7YTF7 1-343): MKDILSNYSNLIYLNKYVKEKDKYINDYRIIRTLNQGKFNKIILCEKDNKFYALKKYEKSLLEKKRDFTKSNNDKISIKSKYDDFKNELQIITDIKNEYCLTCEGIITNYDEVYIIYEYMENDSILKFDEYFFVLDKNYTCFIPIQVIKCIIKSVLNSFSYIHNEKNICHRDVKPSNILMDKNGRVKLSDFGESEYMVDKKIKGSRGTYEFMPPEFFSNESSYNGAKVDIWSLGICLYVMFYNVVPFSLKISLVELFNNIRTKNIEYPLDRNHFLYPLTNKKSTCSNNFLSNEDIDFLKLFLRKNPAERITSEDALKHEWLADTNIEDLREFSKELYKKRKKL

[19] = molecular target: Calcium-dependent protein kinase 4 (Plasmodium falciparum (isolate 3D7)) (UniProt Q8IBS5); assay: PfCDPK4 kinase inhibitors, biochemical, TCAMS library (AID 1159588; cut-off not given, nearly all actives have IC50 up to about 0.91 µM); conditions: recombinant PfCDPK4, Kinase-Glo ATP depletion luminescence
Sequence of Calcium-dependent protein kinase 4 (Plasmodium falciparum (isolate 3D7)) (Q8IBS5 whole entry, looked up): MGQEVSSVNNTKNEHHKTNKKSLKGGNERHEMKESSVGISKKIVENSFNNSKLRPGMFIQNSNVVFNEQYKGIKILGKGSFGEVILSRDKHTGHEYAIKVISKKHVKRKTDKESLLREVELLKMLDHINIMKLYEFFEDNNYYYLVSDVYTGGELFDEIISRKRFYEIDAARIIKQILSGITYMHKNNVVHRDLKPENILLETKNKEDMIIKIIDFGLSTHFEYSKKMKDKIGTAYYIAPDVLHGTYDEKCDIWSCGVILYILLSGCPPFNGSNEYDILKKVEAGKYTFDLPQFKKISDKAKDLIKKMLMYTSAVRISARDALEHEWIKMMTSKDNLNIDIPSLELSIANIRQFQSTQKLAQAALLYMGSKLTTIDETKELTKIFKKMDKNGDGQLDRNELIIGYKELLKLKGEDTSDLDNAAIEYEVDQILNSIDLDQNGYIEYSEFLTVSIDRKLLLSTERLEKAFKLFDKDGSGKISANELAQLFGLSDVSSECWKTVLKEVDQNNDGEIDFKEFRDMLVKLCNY

[20] = measured here: combination with cisplatin, at 0.5 µM
[21] = measured here: combination with cisplatin, at 5 µM

SMILES: Cc1cccc(Nc2cc(Cl)nc(SCC(=O)O)n2)c1C
- fold fluorescence [1]: 4.05 (inactive)

SMILES: COCCCOc1ccnc(CS(=O)c2nc3ccccc3[nH]2)c1C (stereo unspecified)
- z-score [2]: 0.22 (inactive)

SMILES: NC(=O)c1cccnc1
- z-score [2]: 1.84 (inactive)

SMILES: CCn1cc(C(=O)O)c(=O)c2ccc(C)nc21
- inhibition ([3]; at 0.5 µM): -19% (inactive) and -13.7% (inactive)
- inhibition ([3]; measured here: combination with BGB IC40, at 0.05 µM): -21.7% and -0.433%
- inhibition [3, 20]: -30.2% and 15.7%
- inhibition [3, 21]: -1.32% and 14.5%
- inhibition ([4]; at 0.5 µM): -8.42% (inactive) and -27% (inactive)
- inhibition ([4]; measured here: combination with BGB at IC20, at 0.5 µM): -13.8% and -3.06%
- inhibition ([4]; measured here: combination with cisplatin at IC20, at 0.5 µM): 2.7% and -23.8%
- inhibition ([5]; at 0.5 µM): -1.5% (inactive) and -3.12% (inactive)
- inhibition ([5]; measured here: combo with BGB at IC20, at 0.5 µM): -0.571% and -10.6%
- inhibition ([5]; measured here: combo with cisplatin at IC20, at 0.5 µM): -1.78% and 8.77%
- inhibition ([6]; at 0.5 µM): 13.8% (inactive) and -1.94% (inactive)
- inhibition ([6]; measured here: inhibition with BGB combination, at 0.05 µM): -3.65% and -15.7%
- inhibition ([6]; measured here: inhibition with cisplatin combination, at 0.05 µM): 2.92% and -1.74%
- inhibition ([7]; at 0.5 µM): 5.5% (inactive) and -20.2% (inactive)
- inhibition [7, 20]: 1.69% and -14.8%
- inhibition [7, 21]: 8.3% and -22.4%
- inhibition ([8]; at 0.5 µM): -9.6% (inactive) and -19.2% (inactive)
- inhibition ([8]; measured here: BGB combination, at 0.5 µM): -10.5% and -16.3%
- inhibition ([8]; measured here: BGB combination, at 5 µM): -0.497% and -4.71%
- inhibition ([8]; measured here: cisplatin combination, at 0.5 µM): -19.6% and -33.6%
- inhibition ([8]; measured here: cisplatin combination, at 5 µM): -0.491% and -16.4%
- inhibition ([9]; BGB combination, concentration series, at 5 µM): 11.3% and 18.4%
- inhibition ([9]; at 0.5 µM): 11% (inactive) and -9.48% (inactive)
- inhibition ([9]; cisplatin combination, concentration series, at 5 µM): 7.14% and -4.85%
- inhibition [10]: 1.03% (inactive) and 6.47% (inactive)
- inhibition ([10]; measured here: combo with BGB IC20): -4.36% and 3.89%
- inhibition ([10]; measured here: combo with cisplatin IC20): 17.2% and 0.487%
- inhibition ([11]; at 0.5 µM): -9.05% (inactive) and -29.1% (inactive)
- inhibition ([11]; cisplatin combination, at 0.5 µM): -8.44% and -23.5%
- inhibition ([11]; cisplatin combination, at 5 µM): -55.2% and -59.3%
- inhibition ([11]; measured here: BGB IC40 combination 0.05 uM, at 0.05 µM): 10.8% and -9.88%
- inhibition ([11]; single agent, at 5 µM): -16.7% and -23%
- inhibition ([12]; at 0.5 µM): 1.01% (inactive) and -9.08% (inactive)
- inhibition ([12]; cisplatin combo, at 5 µM): 0.823% and 3.11%
- inhibition ([12]; measured here: BGB IC40 combination, at 0.05 µM): 11.9% and -0.784%
- inhibition [12, 20]: -11.3% and -2.66%
- inhibition ([12]; single agent, at 5 µM): -12.4% and -29.6%
- inhibition ([13]; at 0.5 µM): -14.9% (inactive) and -26.1% (inactive)
- inhibition ([13]; measured here: with BGB IC20 combination, at 0.5 µM): -12.1% and -5.6%
- inhibition ([13]; measured here: with cisplatin IC20 combination, at 0.5 µM): -16.3% and -36.4%
- inhibition ([13]; single agent, at 0.05 µM): -17.6% and 10%
- inhibition ([13]; single agent, at 5 µM): 0.11% and -3.86%

SMILES: CN(C)C(=O)C(CCN1CCC(O)(c2ccc(Cl)cc2)CC1)(c1ccccc1)c1ccccc1
- fold fluorescence [1]: 10.1 [at 104.8 µM] (inactive)

SMILES: O=C(O)CCc1nc(-c2ccccc2)c(-c2ccccc2)o1
- z-score [2]: 0.876 (inactive)

SMILES: COC(=O)C1=C(C)NC(C)=C(C(=O)OC)C1c1ccccc1[N+](=O)[O-]
- z-score [2]: -0.452 (inactive)
- fold fluorescence [1]: 3.72 [at 144.4 µM] (inactive)

SMILES: N=c1nc(N2CCCCC2)cc(N)n1O
- fold fluorescence [1]: 4.24 [at 238.9 µM] (inactive)

SMILES: COc1cc(Cc2cnc(N)nc2N)cc(OC)c1OC
- growth inhibition [14]: 2% (inactive)
- inhibition [15]: 0% (inactive)
- outcome [16]: inactive
- outcome [17]: inactive
- outcome [18]: inactive
- outcome [19]: inactive
